SW480 rerep = DNA re-replication induction in SW480 cells. SW480 DNA re-replication, Hoechst DNA content imaging, 48 h. Potency, µM (top dose mostly 46.1 µM), for inactives: top-dose re-replication activation, most hits filed as activators. hit rate 1.8% among 340,000; note: % of control where 0% means no effect; nearly all actives have a fitted effect of over 55% in size
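Cells (250 per well) received 23 nL compound or DMSO by pin tool and were kept 48 hr at 37 C, 5% CO2. Nuclei were then stained with Hoechst for 40 min and scanned for DNA content.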
p53 reactivator = restores transcriptional activity of mutant p53 | H1299 p53-A138V BP100-luciferase reporter, luminescence, 24 h | Potency, µM (titrated, usually from 92.2 µM), for the others: at the top dose activity change, positive = activation, hits mostly activators | hit rate 0.063% among 320,000; note: % of control where 0% means no effect; nearly all actives have a fitted effect of over 45% in size
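H1299 (p53-null), stable ts p53-A138V + BP100-Luc; 1000 cells/well, Opti-MEM/10% FBS; cpd 4 pt, 1:5; 24 h, 37 deg C, 5% CO2; detection reagent 10 min RT; luminescence.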
ELG1 DNA repair = inhibitors of ELG1-dependent DNA repair in HEK293T cells | HEK293T ELG1-luciferase reporter, luminescence, 16 h; DNA damage induced by 5-fluorouridine | Potency, µM (series often up to 46.1 µM), inactives show top-dose activity change, negative = inhibition, hits mostly inhibitors | hit rate 2.3% among 330,000 | AID 504467; note: % is set by controls: 0 for no effect and ±100 for the full control effect; nearly all actives have a fitted effect of over 55% in size
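Luminescence from the luciferase reporter, measured 30 min after ONE-Glo reagent at room temperature, was the read-out. Beforehand, 2,000 cells per well were exposed for 16 hr at 37 °C to 5-fluorouridine together with compound or vehicle.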
ELG1 genotoxic = inducers of genotoxicity in HEK293T ELG1-luciferase cells; HEK293T ELG1-luciferase reporter, luminescence, 16 h; Potency, µM (series often up to 46 µM), without a hit: at the highest dose activity change, positive = activation, usual class: activators; hit rate 1.3% among 330,000; AID 504466; note: % of control where 0% means no effect; nearly all actives have a fitted effect of over 60% in size
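Screening used a luciferase reporter fused to human ELG1 in HEK293T cells. Luminescence was read on a CCD plate imager after 16 hr exposure and 30 min ONE-Glo incubation.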
MCF10A rerep = inducers of DNA re-replication in MCF 10A breast cells; MCF 10A DNA re-replication, Hoechst nuclear intensity, 48 h; hit rate 2.9% among 350,000; Potency, µM (top dose mostly 46.1 µM), for the others: top-dose activity, positive = re-replication, usual class: activators; note: % of control where 0% means no effect; nearly all actives have a fitted effect of over 50% in size
A-T KAP1 phos = potential ataxia-telangiectasia treatment. F2112 A-T fibroblasts, KAP-1 phosphorylation AlphaLISA; neocarzinostatin DNA damage 30 min before lysis. Potency, µM (titrated, usually from 57.5 µM), without a hit: top-dose activation, hits mostly activators. hit rate 0.19% among 320,000. AID 485349; note: % of control where 0% means no effect; nearly all actives have a fitted effect of over 45% in size
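ATM-like activity read as KAP-1 phosphorylation via AlphaLISA donor/acceptor antibody pairs after lysis and 6 hr at 25C. Cells were ATM-null patient fibroblasts (F2112, hTERT), dosed 60 min, then exposed to the DSB inducer NCS for 30 min.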
Active calls of the source: *; ? = inconclusive; / = not tested or not shown. Shown are actives, neighbours in structure and some others; about 7.1% of the full set was active somewhere. Calls come from the whole dose curve; as a rule, active = well fitted curve in the direction sought with a large enough effect; inconclusive = small, poorly fitted or top-dose-only effect, or another doubt; inactive = no such curve, though single readings can be large; an effect the other way counts as inactive or inconclusive. Potency is the fitted concentration of half-maximal effect.

SMILES | SW480 rerep | p53 reactivator | ELG1 DNA repair | ELG1 genotoxic | MCF10A rerep | A-T KAP1 phos
COc1cc([N+](=O)[O-])cc(/C=N/NC(=O)Cn2nc(C)cc2C)c1O | ? | 3% | -28% | -4% | ? | -30%
N#CC(C#N)=C1C=CC=CN1/C(=C\c1ccccc1)C(=O)c1cccs1 | ? | -4% | -14% | -3% | 23% | ?
CCCCCCC(O)C/C=C/CCCCCCCC(=O)O (configuration not stated) | -1% | / | / | / | ? | /
O=[N+]([O-])c1ccc(Oc2cccnc2)c([N+](=O)[O-])c1 | ? | / | / | / | 5.8µM* | /
O=C(Cn1cc([N+](=O)[O-])cn1)Nc1nc2ccccc2s1 | ? | -5% | 29% | 0% | 21µM* | -8%
CCCc1cc(=O)oc2c3c(c4c(c12)OC(C)(C)C=C4)OC(C)C(C)C3O (configuration not stated) | -3% | -9% | ? | -5% | 10µM* | -9%
CCN(CC(=O)NCc1ccc(Cl)cc1)C(=O)CSCC(=O)Nc1ccc(OC)cc1 | -8% | 3% | 7% | -1% | -1% | -4%
O=C1N=C(N2CCOCC2)S/C1=C1\C(=O)N(Cc2ccccc2)c2ccccc21 | -7% | 11% | ? | ? | -8% | -1%
CN1C/C(=C/c2ccccc2[N+](=O)[O-])C(=O)/C(=C\c2ccccc2[N+](=O)[O-])C1 | 1.2µM* | / | / | / | 1.8µM* | /
COc1ccc(C(=O)Nc2ccc(-c3ccc(C)o3)cc2)cc1S(=O)(=O)N1CCOCC1 | ? | 1% | 15µM* | -34% | ? | 2%
O=C(Nc1ccccc1)OCc1cc(-c2ccccc2Cl)on1 | -5% | ? | ? | 20% | 26µM* | -4%
O=C(Cn1cnc2sc(-c3ccccc3)cc2c1=O)NCCc1ccccc1 | ? | 3% | ? | 21% | ? | /
O=C(NCc1ccc(F)cc1)C1CCCN(c2nc3ccsc3c(=O)s2)C1 (configuration not stated) | ? | 0% | -7% | 0% | 12µM* | 6%
COc1ccc2nc(Nc3nc(CSc4nc5ccccc5[nH]4)cc(=O)[nH]3)nc(C)c2c1 | ? | 40µM* | 5.8µM* | -7% | 3.7µM* | 0%
Oc1ccc(/C=N/NC(=S)Nc2cccnc2)c(O)c1O | 2% | -8% | 15µM* | -17% | -14% | -10%
CC(C)CC(=O)Nc1nnc(S(=O)(=O)N2CCCCCC2)s1 | -6% | 3% | 3% | 1% | 10% | 5%
CC1(C)CC(=O)C=C(CN2C(=O)c3ccccc3C2=O)C1=O | 1% | 4% | 9% | 1% | -1% | 2%
COc1ccc(OCC(O)Cn2c(Nc3cccc(C)c3)nc3c2c(=O)n(C)c(=O)n3C)cc1 (configuration not stated) | -5% | -10% | 18µM* | -2% | 8% | 0%
O=C(/C=C/c1ccc(S(=O)(=O)N2CCOCC2)cc1)N1CCN(c2ccccc2)CC1 | 16% | 0% | ? | -9% | 9% | 5%
Cc1ccc(NC(=O)COC(=O)C2(c3ccc(Cl)cc3)CCCC2)cc1 | ? | 19% | -17% | 1% | 21µM* | 10%
Cc1ccc(NC(=O)c2ccc3nccnc3c2)c(C)c1 | -21% | 24% | ? | -12% | -15% | 6%
Fc1cccc2sc(N3CCOCC3)nc12 | 1% | ? | ? | 14% | -3% | 1%
Cc1ccc(C(=O)O/N=C(\N)c2ccc(Br)cc2)cc1C | 1% | 28% | ? | 16µM* | 3% | -2%
O=C(NNC(=O)c1ccco1)c1ccc(NS(=O)(=O)c2cccs2)cc1 | -66% | 9% | -11% | -1% | -13% | 4%
Cc1ccc(CN2CCC(Oc3cccc(C(=O)NCc4cccnc4)c3)CC2)o1 | 4% | 1% | -6% | -5% | 1% | 1%
SMILES | SW480 rerep | p53 reactivator | ELG1 DNA repair | ELG1 genotoxic | MCF10A rerep | A-T KAP1 phos
Cc1ccc(-c2nnc(SCC(=O)N(C)C)nc2-c2ccc(C)cc2)cc1 | -2% | -6% | ? | 1% | 19% | 4%
COc1ccc(-n2cnnc2SCC(=O)N2CCN(c3ccccc3)CC2)cc1 | -5% | -4% | ? | -13% | -16% | -1%
C[C@@]12C(=O)Nc3cc(F)ccc3C(=O)N1[C@H]1c3ccccc3OC[C@@H]1[C@@H]2c1ccccc1 | 2% | 2% | ? | -3% | 29% | -7%
CCN(C(=O)CSc1nnnn1-c1ccc(Cl)cc1)C1CCS(=O)(=O)C1 (configuration not stated) | 0% | -2% | 0% | 0% | -1% | 4%
CCc1ccccc1NC(=O)c1cnccn1 | -7% | 9% | 15% | 3% | -5% | 1%
O=c1cc(-c2ccncc2)oc2ccccc12 | -5% | -3% | 9.2µM* | -3% | 18% | -18%
Cc1ccc(N2C(=O)c3cccc4c([N+](=O)[O-])ccc(c34)C2=O)c2cccnc12 | 2.1µM* | -3% | -11% | 4% | 2.6µM* | -8%
CCOC(=O)c1cnc2ccc(OCC)cc2c1NCc1cccnc1 | 0% | ? | ? | 7% | 23µM* | 2%
CC(=O)Nc1ccc(S(=O)(=O)NCC(=O)OCC(=O)NCc2ccco2)cc1 | -4% | 3% | 15% | 0% | 1% | 1%
CCCCCCCN1CCN=C1N(C)C | -21% | 0% | 10% | -19% | 16% | 1%
COc1ccc(-n2nc(C(=O)NCC(=O)NCCc3ccc(OC)c(OC)c3)c3ccccc3c2=O)cc1 | -1% | -5% | 16µM* | -13% | 4% | 0%
N#C/C(=C/c1ccccc1OCc1ccc(F)cc1)c1ccc(C(=O)O)cc1 | ? | 14% | -6% | -1% | 4% | -7%
CC(=O)CSc1nc(N)c(C#N)c(-c2cccs2)c1C#N | 0% | 12% | ? | -8% | ? | -1%
CCOC(Cn1c(SCC(=O)Nc2cc(C)on2)nc2ccccc2c1=O)OCC | 1% | -5% | 0% | -1% | 16% | 3%

Assay outcomes from PubChem BioAssay.
